USP17 block: inhibitors of human USP17 deubiquitinase; Ubiquitin carboxyl-terminal hydrolase 17-like protein 5 (Homo sapiens), A8MUK1; purified USP17, Ub-rhodamine cleavage fluorescence, 3 h; inhibition, % at 50 µM; 6.5% of 47,000 active; AID 1645855, 2021
Target sequence (A8MUK1 whole entry, looked up): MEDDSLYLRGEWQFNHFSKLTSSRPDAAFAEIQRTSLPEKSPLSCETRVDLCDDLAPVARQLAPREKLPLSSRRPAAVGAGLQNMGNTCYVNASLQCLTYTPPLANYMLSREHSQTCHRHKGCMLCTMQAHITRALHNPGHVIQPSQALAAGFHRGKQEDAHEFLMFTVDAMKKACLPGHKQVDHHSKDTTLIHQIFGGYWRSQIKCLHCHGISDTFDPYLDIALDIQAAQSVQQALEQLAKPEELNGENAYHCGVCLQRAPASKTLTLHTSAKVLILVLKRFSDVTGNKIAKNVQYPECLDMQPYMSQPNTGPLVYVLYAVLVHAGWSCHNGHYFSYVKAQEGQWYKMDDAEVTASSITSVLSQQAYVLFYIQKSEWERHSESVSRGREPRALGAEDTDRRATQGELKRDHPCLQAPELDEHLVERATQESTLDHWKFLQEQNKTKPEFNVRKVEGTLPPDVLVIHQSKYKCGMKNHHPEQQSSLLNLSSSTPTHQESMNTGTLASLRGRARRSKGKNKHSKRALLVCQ
OTUD3 inh: inhibitors of human OTUD3 deubiquitinase; OTU domain-containing protein 3 (Homo sapiens), Q5T2D3; purified OTUD3, Ub-rhodamine fluorescence, 2 h; inhibition, % at 25 µM; 0.7% of 47,000 active
USP28 block: inhibitors of human USP28 deubiquitinase; purified USP28, Ub-rhodamine cleavage fluorescence, 30 min; 3% of 47,000 active; Ubiquitin carboxyl-terminal hydrolase 28 (Homo sapiens), Q96RU2; inhibition, % at 25 µM
USP30 block: inhibitors of human USP30 deubiquitinase; Ubiquitin carboxyl-terminal hydrolase 30 (Homo sapiens), Q70CQ3; purified USP30, Ub-rhodamine cleavage fluorescence; inhibition, % at 25 µM; 5.3% of 47,000 active
Large screens that a line does not name were inactive. Only some compounds are listed: those with a hit (about 11% of all), similar ones and a draw of the others. No stated cut-off is given here; in the data, active means inhibition above about 30%; inactive means the rest.

Cc1nc2sccn2c1-c1nc(-c2cc(Cl)ccc2Cl)cs1	USP17 block 49, USP30 block 46
CC1(C)CC(=O)c2cnc(NC(=O)c3ccco3)nc2C1	none
O=C(CSc1n[nH]c2nc3ccccc3n12)Nc1ccc2c(c1)OCCO2	USP28 block 30.7
COc1cccc(-c2ccnc3[nH]c(=O)[nH]c(=O)c23)c1	USP17 block 73.9, USP30 block 63.1
Cc1nn(-c2ccc(F)cc2)c2c1C(C(=O)c1ccc3c(c1)OCCO3)CC(=O)N2 (configuration not stated)	none
Cc1noc([C@@H]2C[C@H]3CN(Cc4sccc4C)C[C@H]3O2)n1	none (no result: USP17 block)
CN1C(=O)c2ccccc2C(C(=O)Nc2nc3ccccc3s2)C1c1cccs1 (configuration not stated)	USP17 block 37.2
O=C(c1cc(Cl)cc(Cl)c1)N1CC(c2nc(-c3cccnc3)no2)C1	USP30 block 30
Cc1cc(C)c(C#N)c(SCC(=O)Nc2ccc3c(c2)OCO3)n1	none
O=C(c1cccs1)N1CCN(CC2CC=CCC2)CC1 (configuration not stated)	none
Cc1ccc(-n2cc(C(=O)NCCCc3ccccc3)nn2)cc1	USP30 block 49
CCN(CC)C(=O)CN1CCCC(c2ncncc2-c2cc(C)no2)C1 (configuration not stated)	OTUD3 inh 30
CCCCN1CCS(=O)(=O)c2c(Cl)c(F)nc(Oc3ccc(OC)cc3)c21	none
CCCn1nnc2cc(S(=O)(=O)N3CCCC(C(=O)NCCc4ccco4)C3)ccc21 (configuration not stated)	USP17 block 39.3
COc1ccc2c(c1)C/C(=C/c1ccc(OC)cc1OC)CC2=O	none
CCc1cccc(C)c1Nc1c(-c2ccc(NC(C)=O)cc2)nc2cnccn12	none
CCOC(=O)C1C(=O)NC(c2ccccc2)=NC1c1ccc(C(F)(F)F)cc1 (configuration not stated)	USP30 block 41.0
CCOc1ccc(C(=O)Nc2cc(N3CCCS3(=O)=O)ccc2C)cc1	none
CC(C)CC1Nc2ccc(C(=O)N3CCN(c4ccccn4)CC3)cc2NC1=O (configuration not stated)	none
Cc1ccc(-n2c(C)cc(/C=C3\C(=N)N4N=C(COc5ccccc5)SC4=NC3=O)c2C)cc1	none (no result: USP28 block, USP30 block)
COc1ccccc1NC(=O)c1cc(-c2ccccn2)nc2ccccc12	USP17 block 58.6
CSc1ncccc1C(=O)OCc1ccc(Cl)c(Cl)c1	USP17 block 45.4, USP28 block 43.5
CCN(CCCNC(=O)CCc1nnc2n(Cc3ccccc3)c(=O)c3ccccc3n12)c1cccc(C)c1	USP30 block 42 (no result: USP17 block)
CN(C)c1cccc(C(=O)Nc2cc(-c3cccnc3)no2)c1	USP17 block 51
CC(C)(C)c1ccc(C(=O)OCC(=O)Nc2ccc3c(c2)OCO3)cc1	none
Cc1nc(NCc2ccc(Cl)cc2)cc(-c2cncc(-c3cccs3)c2)n1	USP17 block 35
Cc1cc(-c2ccc(C)c(S(=O)(=O)N3CC(=O)Nc4ccccc43)c2)on1	USP17 block 46.7
O=C1CCSc2ccccc2N1Cc1ccccc1F	none
Cc1ccc2oc(=O)c(S(=O)(=O)N3CCCCC3)cc2c1	USP17 block 61
COc1ccc(/C=C/C(=O)Nc2nc3n(n2)C(c2ccccc2)CC(=O)N3)cc1OC (configuration not stated)	none
C[C@]12C(=O)N(Cc3ccco3)CC(=O)N1CC(c1ccc(Cl)cc1)c1c2[nH]c2ccccc12 (some centres not stated)	USP17 block 31.4
Cc1ccc(-n2ncc(C(=O)NCc3cccc(Cl)c3)c2C2CCNCC2)cc1Cl	USP30 block 43.9 (no result: USP17 block)
COc1ccc2occ(CC(=O)Nc3nnc(SC)s3)c2c1	USP17 block 32.9
Cc1nnc(Nc2ccc(C(=O)Nc3c(Cl)cccc3Cl)cc2)c2ccccc12	none
Cc1cc(=O)sc2c1c(C)nn2-c1ccccc1	USP17 block 31.1, USP28 block 30.1
COc1ccc(Cn2c3c(c(=O)[nH]c2=O)CN(CCc2ccccc2)CN3)cc1	none
Cc1nc2c(c(=O)c3ccccc3n2C)c(=O)n1Cc1ccco1	none
Cc1cc(=O)oc2cc(NC(=O)c3ccc(-n4cnnn4)cc3)ccc12	USP17 block 44
CN(C)C(Cc1ccccc1)C(=O)c1ccc2c(c1)NC(=O)CO2 (configuration not stated)	none
CCOc1ccc(NC(=O)CSCc2nc(-c3ccc(OC)c(OC)c3)no2)cc1	USP17 block 47
CC(C)Cn1c(=O)c2ccccc2n2c(CCC(=O)NCC3CCCO3)nnc12 (configuration not stated)	USP30 block 35
COc1ccc(C(=O)Nc2nc3n(n2)C(c2ccccc2)CC(=O)N3)cc1 (configuration not stated)	USP17 block 73, USP30 block 35
CCC1CCCCN1S(=O)(=O)c1cc(-c2nnc(C)o2)cs1 (configuration not stated)	none
CCOc1ccccc1NC(=O)N1CCCN(c2ncccc2C#N)CC1	none
Cc1ccc(C(=O)Nc2nccnc2C(=O)NCc2ccccc2F)cc1	none
Cc1ncncc1C(=O)N1CCCC(c2ncc(Cc3cccc(F)c3)o2)C1 (configuration not stated)	none (no result: USP17 block)
Cc1nc2ccn(Cc3ccco3)c(=O)c2cc1C(=O)NCc1cccs1	USP28 block 30
O=C(NCc1ccc2c(c1)OCO2)[C@H]1C=CCN1C(=O)c1ccc(F)cc1	none
O=C(Oc1ccc(-n2cnnn2)cc1)c1ccccc1Br	USP17 block 33
CC12c3ccc4c(c3C(=O)c3occ(c31)C(=O)CC2O)CCC4=O (configuration not stated)	USP28 block 54
O=C(CCc1nnc2n(Cc3ccccc3)c(=O)c3ccccc3n12)NCC1CCCO1 (configuration not stated)	USP30 block 30
Cc1cc(NC(=O)CSc2nnc(CNC(=O)COc3ccc(Cl)cc3)o2)no1	none
Cn1c(CN2CCOCC2)nnc1SCc1ccc(Cl)cc1	USP30 block 31.7
Fc1ccc(N2CCN(c3ncnc4nc[nH]c34)CC2)cc1	none
O=C(Cc1nc2ccccc2[nH]1)NCc1ccc(F)cc1	none
CCN(CCCNC(=O)CCc1nnc2n(Cc3ccc(C)cc3)c(=O)c3ccccc3n12)c1cccc(C)c1	none
Cc1cc(C)n2ncc(C(=O)NC(C)CCc3ccccc3)c2n1 (configuration not stated)	none
Cn1c(=O)c(C(=O)Nc2ccc(Br)cc2F)nc2ccccc21	USP17 block 46
CCC1(c2ccc(OC)cc2)NC(=O)N(Cc2ncc(-c3ccccc3)o2)C1=O (configuration not stated)	none
Nc1c(-c2ccsc2)cnn1-c1ccccc1	none
O=C(Nc1ccc(F)cc1)c1cc2ccccc2[nH]c1=O	none (no result: USP28 block, USP30 block)

High-throughput results (PubChem)
